Compounds without any hit were thinned out: in the full panel of roughly 79,000, 15% have a hit. A number with no mark means an inactive call. Active and inactive are the calls of the source. No stated cut-off is given here; in the data, active means growth inhibition above about 70%; inactive means the rest.
Tests used:
[1] = NCI Yeast Anticancer Drug Screen. Data for the rad50 strain (AID 155);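 further: 0% = growth of vehicle-only cultures of the same strain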; settings: S. cerevisiae rad50 strain growth inhibition, hits give high values
In short: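 Yeast carrying a defined DNA repair defect were exposed to test compounds, and growth was compared with vehicle-treated controls to give percent inhibition.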

[2] = NCI Yeast Anticancer Drug Screen. Data for the mec2-1 strain (AID 157); settings: S. cerevisiae mec2-1 strain, hits give high values
In short: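 Mutant yeast (mec2-1) grown with compound; growth inhibition relative to vehicle control reported.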

[3] = NCI Yeast Anticancer Drug Screen. Data for the sgs1 mgt1 strain (AID 161);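 further: 0% = growth of cultures given vehicle only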; settings: S. cerevisiae sgs1 mgt1 strain, hits give high values
In short: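 Growth of a repair-deficient yeast mutant was monitored after compound treatment and expressed as inhibition relative to vehicle-treated cultures.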

[4] = NCI Yeast Anticancer Drug Screen. Data for the cln2 rad14 strain (AID 165);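 further: 0% = growth equal to vehicle treated cultures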; settings: S. cerevisiae cln2 rad14 strain, hits give high values
In short: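 Readout is yeast growth inhibition versus vehicle-treated controls, using a strain with cln2 and rad14 alterations exposed to compound.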

[5] = NCI Yeast Anticancer Drug Screen. Data for the bub3 strain (AID 167); settings: S. cerevisiae bub3 mutant strain, hits give high values
In short: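 Compounds were applied to a genetically altered yeast strain carrying a cell-cycle control defect. Growth inhibition was scored against vehicle-treated controls.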

[6] = NCI Yeast Anticancer Drug Screen. Data for the mlh1 rad18 strain (AID 175); settings: S. cerevisiae mlh1 rad18 strain growth inhibition, hits give high values
In short: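 Genetically defined yeast (DNA repair-deficient) exposed to compounds; growth inhibition determined relative to vehicle.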

[7] = at 5.0 µM (retest, dose inferred, filed as 0.5)
[8] = at 50.0 µM (retest, dose inferred, filed as 5.0)

Compound | growth inhibition [1, 7] | growth inhibition [1, 8] | growth inhibition ([1]; at 50.0 µM) | growth inhibition [2, 7] | growth inhibition [2, 8] | growth inhibition ([2]; at 50.0 µM) | growth inhibition [3, 7] | growth inhibition [3, 8] | growth inhibition ([3]; at 50.0 µM) | growth inhibition [4, 7] | growth inhibition [4, 8] | growth inhibition ([4]; at 50.0 µM) | growth inhibition [5, 7] | growth inhibition [5, 8] | growth inhibition ([5]; at 50.0 µM) | growth inhibition [6, 7] | growth inhibition [6, 8] | growth inhibition ([6]; at 50.0 µM)
CCc1nc(N)nc(N)c1-c1ccc(NCCCCCCCCCCCCN)c([N+](=O)[O-])c1 | -18% | 99% (active) | 94.2% (active) | -11% | 99% (active) | 99.2% (active) | -1% | 99% (active) | 40.4% | -24% | 98% (active) | 87% (active) | -5% | 99% (active) | 98.5% (active) | -19% | 99% (active) | 98.7% (active)
COC(=O)c1nc(Cl)nc(Cl)c1N | 8% | 95% (active) | 96.7% (active) | 14% | 95% (active) | 97.3% (active) | 11% | 92% (active) | 98.2% (active) | -3% | 92% (active) | 96% (active) | 7% | 95% (active) | 97.8% (active) | 11% | 96% (active) | 98.2% (active)
CN(C)c1cc2c(cc1[N+](=O)[O-])-c1ccccc1C2O (stereo not given) | 5% | 48% | 91.4% (active) | -1% | 28% | 29.9% | 0% | 57% | 56.6% | -4% | 34% | 41.4% | -6% | 60% | 70.5% (active) | 5% | 74% (active) | 86.6% (active)
Oc1cccc2c(Br)ccnc12 | -5% | 100% (active) | 87% (active) | -21% | 99% (active) | 92% (active) | -33% | 99% (active) | 85% (active) | -5% | 99% (active) | 87.8% (active) | -29% | 99% (active) | 87.2% (active) | 15% | 99% (active) | 81.8% (active)
COc1cc(NCCCCCNC(C)C)c2ncc(C)c(C)c2c1 | 3% | 36% | 75.7% (active) | -4% | 6% | 44.5% | 3% | 23% | 61.4% | 7% | 20% | 12.1% | 3% | 35% | 79% (active) | 9% | 27% | 55.4%
Sc1c(Br)cc(Br)cc1Br.[Ag] | 7% | 99% (active) | 31.6% | 6% | 100% (active) | 30.9% | 26% | 99% (active) | 72.4% (active) | 6% | 99% (active) | 14.6% | -1% | 100% (active) | 30.7% | 19% | 99% (active) | 59.5%
Clc1ccccc1/C=C/c1ccnc2ccccc12 | 1% | 99% (active) | 97.7% (active) | 17% | 99% (active) | 97.8% (active) | 14% | 99% (active) | 97.9% (active) | -19% | 98% (active) | 96.8% (active) | -3% | 99% (active) | 97.9% (active) | -5% | 99% (active) | 98.2% (active)
CN(C)CCCNc1c2ccccc2nc2cccc([N+](=O)[O-])c12 | 93% (active) | 99% (active) | 89.4% (active) | 95% (active) | 99% (active) | 93% (active) | 95% (active) | 99% (active) | 92.8% (active) | 95% (active) | 99% (active) | 89.2% (active) | 76% (active) | 99% (active) | 90.8% (active) | 90% (active) | 98% (active) | 89.9% (active)
COc1ccc(C2c3cc4c(cc3OC(NCCO)C2C)OCO4)cc1 (stereo not given) | -3% | 88% (active) | 89% (active) | -43% | 86% (active) | 92.5% (active) | -50% | 82% (active) | 90.3% (active) | 5% | 78% (active) | 92% (active) | -24% | 95% (active) | 91.2% (active) | -18% | 91% (active) | 88.2% (active)
CC1=C2CCC3C(CCC4(C)C(C(C)CCCC(C)C)CCC34)C2(C)CCC1=O (stereo not given) | -11% | -2% | 41% | 1% | -2% | 4.25% | 4% | -1% | 16.4% | 6% | 3% | 18.4% | 1% | 5% | 4.1% | 17% | 9% | 10.9%
CC(C)(C)C(=O)CC(=O)C(F)(F)C(F)(F)C(F)(F)F.CC(C)(C)C(=O)CC(=O)C(F)(F)C(F)(F)C(F)(F)F.CC(C)(C)C(=O)CC(=O)C(F)(F)C(F)(F)C(F)(F)F.[Er] | 92% (active) | 28% | 92.5% (active) | 65% | 9% | 91% (active) | 43% | 38% | 91.2% (active) | 40% | 38% | 88.8% (active) | 40% | 34% | 91.2% (active) | 90% (active) | 26% | 65.8%
C[C@]12CC[C@H](O)CC1=CC[C@@H]1C2CC[C@]2(C)NC(=O)CCC12 (stereo not given in full) | -4% | 0% | 46.9% | 1% | 4% | 40.8% | -2% | 16% | 82.8% (active) | 1% | 0% | 53% | 3% | 4% | 39.3% | -3% | 1% | 76% (active)
O=[N+]([O-])c1cccc(S(=O)(=O)Cl)c1 | -1% | 10% | -15.3% | 2% | 3% | 14.9% | 1% | 6% | 14.2% | -3% | 0% | 43.9% | -2% | 4% | 59.5% | -1% | 2% | 33.5%
COc1cc(C2c3cc4c(cc3[C@@H](OCCN)[C@H]3COC(=O)C23)OCO4)cc(OC)c1O (stereo not given in full) | 47% | 93% (active) | 52.2% | 11% | 55% | 77.2% (active) | 29% | 63% | 69.5% | 29% | 28% | 49.6% | 24% | 44% | 49.5% | 19% | 68% | 80.7% (active)
CC1CCN(SSc2nc3ccccc3s2)CC1 | 31% | 91% (active) | 28.4% | 36% | 94% (active) | 80.5% (active) | 51% | 96% (active) | 77.4% (active) | 44% | 70% (active) | 21.4% | 61% | 97% (active) | 82% (active) | 30% | 73% (active) | 79% (active)
COC(=O)N/N=C(\c1ccc(O)cc1)C(C)C1(O)C(=O)Nc2ccccc21 (stereo not given) | -16% | 35% | -19.5% | 6% | 20% | 7.45% | 7% | 26% | 16.9% | -2% | 23% | -30.2% | 1% | 34% | -0.8% | -3% | 28% | 14.2%
CC(C)C1=C(O)C2=C(C(=O)C1=O)C1(C)CCCC(C)(C)C1C(O)C2OC=O (stereo not given) | 91% (active) | 95% (active) | 92.2% (active) | 100% (active) | 100% (active) | 93.7% (active) | 99% (active) | 100% (active) | 93.5% (active) | 81% (active) | 99% (active) | 92% (active) | 100% (active) | 100% (active) | 92.5% (active) | 98% (active) | 99% (active) | 87.5% (active)
CCOC(=O)Nc1cc2c(cn1)[nH]c1ccccc12 | -3% | 46% | -0.8% | 7% | 72% (active) | -12.2% | -1% | 52% | 8.35% | 1% | 25% | -0.4% | 2% | 38% | 3.25% | 5% | 86% (active) | 5.3%
O=c1ssc(=Nc2ccc(Cl)cc2)n1-c1ccc(Cl)cc1 | 77% (active) | 99% (active) | 98.5% (active) | 57% | 99% (active) | 99.4% (active) | 95% (active) | 99% (active) | 98.2% (active) | 16% | 99% (active) | 87.9% (active) | 74% (active) | 99% (active) | 99.5% (active) | 30% | 99% (active) | 98% (active)
O=S(=O)(Nc1ccc2ccc3cccc4ccc1c2c34)c1ccccc1 | 7% | 25% | 57.6% | 3% | 12% | 34.9% | 6% | 45% | 62.2% | -8% | -7% | 17.6% | -4% | 19% | 56.9% | 6% | 55% | 71.2% (active)

— PubChem BioAssay (NCI)
